In PubChem BioAssay (EPA / NIEHS):
Results filed as inconclusive are left out. The source made the active and inactive calls. How the source made its calls: active means hit-call score of the fitted dose curve at least 0.9, where 1 is the maximum; inconclusive means response in the unintended direction; inactive means score below 0.9.

Assay: ACEA_ER_AUC_viability: ACEA Biosciences xCELLigence Real-Time Cell Analysis on Estrogen Receptor Agonism for Viability (AID 2283782);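 further: continuous compound exposure with impedance area under curve over 80 h; hit means loss of impedance signal meaning reduced cell growth or viability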
Outline: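 T-47D; phenol red-free RPMI1640 + 10% CS-FBS; 8 conc., 1:4 serial, max 100 uM final, ≤0.5% DMSO; n = 2; continuous exposure; impedance monitored to 80 h post-dose; AUC vs DMSO.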

Q: With `COc1ccc2nc(N)sc2c1` as the molecule, how does the outcome read?
A: inactive

Q: For `O=S1(=O)OC(c2ccc(O)cc2)(c2ccc(O)cc2)c2ccccc21`, which outcome is on record?
A: inactive

Q: For `CC(C)COC(=O)C=Cc1ccccc1`, which outcome is on record?
A: inactive

Q: For `CCOc1nc(F)cc2nc(S(=O)(=O)Nc3c(Cl)cccc3C(=O)OC)nn12`, which outcome is on record?
A: inactive

Q: Which outcome does the source give for `Cc1cc(C)c(C)c(O)c1` here?
A: inactive

Q: With `O=Nc1ccc(O)cc1` as the molecule, how does the outcome read?
A: inactive

Q: With `CC(C)CC(O)Cc1ccccc1` (stereo unspecified) as the molecule, how does the outcome read?
A: inactive

Q: For `CC[C@H]1OC(=O)[C@H](C)[C@@H](O[C@H]2C[C@@](C)(OC)[C@@H](O)[C@H](C)O2)[C@H](C)[C@@H](O[C@@H]2O[C@H](C)C[C@H](N(C)C)[C@H]2O)[C@](C)(O)C[C@@H](C)C(=NOCOCCOC)[C@H](C)[C@@H](O)[C@]1(C)O`, which outcome is on record?
A: inactive

Q: Which outcome does the source give for `C1=CCCC1` here?
A: inactive

Q: For `CCCCCCCCCCc1ccccc1`, which AC50 is on record?
A: 26.2 µM (active)

Q: For `CC(=O)OC1C2(C)CCC(C2)C1(C)C` (stereo unspecified), which outcome is on record?
A: inactive

Q: Which AC50 does the source give for `C=C(C)CCO` here?
A: 65.9 µM (active)

Q: For `C/C=C\C/C=C/CCCCCCCCOC(C)=O`, which AC50 is on record?
A: 82.3 µM (active)

Q: Which AC50 does the source give for `Nc1ccc(Cl)cc1Cl` here?
A: 29.2 µM (active)

Q: Which AC50 does the source give for `C[Si](C)(CCCN)O[Si](C)(C)CCCN` here?
A: 55.9 µM (active)

Q: For `CC1(C)S[C@@H]2[C@H](NC(=O)COc3ccccc3)C(=O)N2[C@H]1C(=O)O`, which outcome is on record?
A: inactive

Q: For `Nc1ccc(N)c(Cl)c1`, which AC50 is on record?
A: 67.8 µM (active)

Q: With `CCCCCCCC(C)=O` as the molecule, how does the outcome read?
A: inactive

Q: For `CCCCCCCCCCCCCCCC[N+](C)(C)CC`, which AC50 is on record?
A: 12.3 µM (active)

Q: For `CC(CC=O)CCCC(C)(C)O` (stereo unspecified), which outcome is on record?
A: inactive

Q: Which outcome does the source give for `CCO[Si](CCCN=C=O)(OCC)OCC` here?
A: inactive

Q: Which outcome does the source give for `CCCCCCCCc1ccc(Nc2ccc(CCCCCCCC)cc2)cc1` here?
A: inactive

Q: With `O=C(Nc1ccccc1SSc1ccccc1NC(=O)c1ccccc1)c1ccccc1` as the molecule, how does the AC50 read?
A: 77.7 µM (active)

Q: Which outcome does the source give for `CCOC(=O)[C@H](C)O` here?
A: inactive

Q: With `CC(C)c1ccc(C#N)cc1` as the molecule, how does the AC50 read?
A: 50 µM (active)

Q: For `CC(=O)CC(N)=O`, which outcome is on record?
A: inactive

Q: For `COC(=O)c1sccc1S(N)(=O)=O`, which outcome is on record?
A: inactive

Q: For `O=C1CCCC1`, which outcome is on record?
A: inactive

Q: Which outcome does the source give for `CC(=O)OCC(C)OC(C)=O` (stereo unspecified) here?
A: inactive

Q: Which outcome does the source give for `O=C1C=CC(=O)O1` here?
A: inactive

Q: Which AC50 does the source give for `CCCCCCCCC(=O)OCC` here?
A: 50 µM (active)

Q: With `COc1cc(C)ccc1C(C)C` as the molecule, how does the outcome read?
A: inactive

Q: For `CNC(=S)N(C)C`, which outcome is on record?
A: inactive

Q: Which outcome does the source give for `C=C1[C@H]2CC[C@@H]3[C@H]2C(C)(C)CCC[C@]13C` here?
A: inactive

Q: With `Cn1c(=O)[nH]c2ncn(C)c2c1=O` as the molecule, how does the outcome read?
A: inactive

Q: For `CCOC(=O)Cc1cccc2ccccc12`, which AC50 is on record?
A: 50 µM (active)
